Structures are written as SMILES. Records with an inconclusive call do not appear. A number with no mark means an inactive call. The call rests on the fitted dose curve; in most records, active means well fitted cell-killing curve with a large enough effect; inconclusive means small, poorly fitted or top-dose-only effect; inactive means flat fitted curve, though single readings scatter.

The experiment in a line: Cell Viability - Renal Proximal Tubule (AID 545).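 Further: 0% = DMSO only and -100% = 100 µM tamoxifen; nearly all actives have a fitted effect of over 40% in size.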 The conditions noted are these: renal proximal tubule cells viability; series mostly up to 91.7 µM; activity change, negative = cytotoxicity: at the top concentration. From the text:
NIH Chemical Genomics Center [NCGC]
NIH Molecular Libraries Screening Centers Network [MLSCN]
National Institutes of Environmental Health Sciences [NIEHS]
National Toxicology Program [NTP]
We have developed a 1536-well cell-based assay for quantitative high throughput screening (qHTS) against a number of cell lines to determine in vitro cytotoxicity of small molecules. This particular assay uses the renal proximal tubule cells which are derived from normal kidney cells freshly isolated from rat.
NCGC Assay Protocol Summary:
The CellTiter-Glo luminescent cell viability assay (Promega) is a homogeneous method to measure the number of viable cells in culture. The end point readout of this assay is based on quantitation of intracellular ATP, an indicator of metabolic activity, using the luciferase reaction. Luciferase catalyzes the oxidation of beetle Luciferin to oxyluciferin and light in the presence of ATP. The luminescent signal is proportional to amount of ATP present.
Using the CellTiter-Glo luminescent cell viability assay, the amount of cellular ATP was measured in the renal proximal tubule cells with complete culture medium following compound treatment for 40 hours. The assay was performed in opaque white Kalypsys 1536-well plates. In the screen, tamoxifen and doxorubicin were used as positive controls. Library compounds were measured for their ability to cause acute toxicity in the cell line, as reflected by a decrease in intracellular ATP levels, in a concentration-dependent manner. […] AC50 values were determined from concentration-response data modeled with the standard Hill equation.
qHTS protocol for CellTiter Glo renal proximal tubule cell assay
[Step] [Parameter] [Value] [Description]
1. Reagent; 5 uL; 1000 renal proximal tubule cells/well
2. Time; 5 hr; 37 °C incubation
4. Controls; 23 nL; Tamoxifen 0.34 uM to 100 uM & Doxorubicin 0.02 nM to 100 uM
5. Time; 40 hr; 37 °C incubation
6. Reagent; 5 uL; CellTiter Glo reagent
7. Time; 20 min; Room Temperature
8. Detection; Luminescence; Viewlux plate reader
Keywords: cell viability, cytotoxicity, renal proximal tubule cells, luminescence, NTPHTS, NTPHTS_NCGC, NIEHS, EPA, DSSTox, MLSMR, MLSCN, NIH Roadmap, qHTS, NCGC
For `Cl/C=C/CCl`, the “activity change, negative = cytotoxicity” value was -10.9%. Regarding `N#CCBr`, the “activity change, negative = cytotoxicity” value is -10.6%. As to `CC(C)CC(C)N` (stereo not given), the “activity change, negative = cytotoxicity” value is 6.68%. Regarding `O=C(Cl)c1ccccc1F`, the “activity change, negative = cytotoxicity” value is 1.18%. With `C=CCOCC1CO1` (stereo not given), the “activity change, negative = cytotoxicity” value was 11.5%. With `CN=C=O`, the “activity change, negative = cytotoxicity” value was -3.63%.

Regarding `Cc1ccccc1[N+](=O)[O-]`, the “activity change, negative = cytotoxicity” value was -9.66%. In the case of `O=[N+]([O-])c1ccc(Cl)cc1`, the “activity change, negative = cytotoxicity” value was -10.3%.

With `Clc1ccccc1`, the “activity change, negative = cytotoxicity” value was -9.29%. For the compound `Cl/C=C/Cl`, the “activity change, negative = cytotoxicity” value was -2.81%. Consider `S=c1[nH]c2ccccc2[nH]1`, for which the “activity change, negative = cytotoxicity” value is -6.43% [at 91.7 µM].

Turning to `Oc1cc(Cl)cc(Cl)c1`, the “activity change, negative = cytotoxicity” value is -4.23%. Consider `CN1CSC(=S)N(C)C1`, for which the “activity change, negative = cytotoxicity” value is -23.9%. Consider `Oc1ccc(Cl)c(Cl)c1`, for which the “activity change, negative = cytotoxicity” value was -23.8%. On to `Nc1ccccc1-c1ccccc1`, for which the “activity change, negative = cytotoxicity” value is -9.29%. Turning to `ClC(Cl)(Cl)C(Cl)(Cl)Cl`, the “activity change, negative = cytotoxicity” value was -5.66% [at 91.7 µM]. With `C=CC(=O)OC` the figure was 7.36%; with `c1ccc2c(c1)CCNC2`, 1.29%; with `Cc1ccc(N)c(C)c1`, -3.91%.

Turning to `Cc1ccc2c(c1N)C(=O)c1ccccc1C2=O`, the “activity change, negative = cytotoxicity” value was -19.9%. As to `ClCCBr`, the “activity change, negative = cytotoxicity” value is -4.34%. For the compound `Cc1cc(Cl)ccc1O`, the “activity change, negative = cytotoxicity” value is 2.26%. As to `Nc1ccc(-c2ccc(N)cc2)cc1`, the “activity change, negative = cytotoxicity” value is -18.4%. Take `CCN(CC)CCO`: the “activity change, negative = cytotoxicity” value is 8.44%.

In the case of `Clc1ccc(C(c2ccccc2Cl)C(Cl)(Cl)Cl)cc1` (stereo not given), the “activity change, negative = cytotoxicity” value is -15.9% [at 91.7 µM].

For `CC(C)[C@]12CC(=O)[C@H](C)[C@H]1C2`, the “activity change, negative = cytotoxicity” value is -11.6%. In the case of `Clc1ccc(Cl)c(Cl)c1`, the “activity change, negative = cytotoxicity” value is 3.6%. Turning to `C=C(C)CCl`, the “activity change, negative = cytotoxicity” value was -9.51% [at 91.7 µM].

As for `O=NN1CCCCC1`, the “activity change, negative = cytotoxicity” value is -5.88%. Regarding `O=C(O)CCl`, the “activity change, negative = cytotoxicity” value was -15.2%. For `NC1CCC(CC2CCC(N)CC2)CC1` (stereo not given), the “activity change, negative = cytotoxicity” value is -0.725%. As for `CC(C)(COCC1CO1)COCC1CO1` (stereo not given), the “activity change, negative = cytotoxicity” value is -8.41%. The figure for `OCCBr` is -3.62%. Consider `CC(C)(OOC(C)(C)c1ccccc1)c1ccccc1`, for which the “activity change, negative = cytotoxicity” value is -1.93%. `O=[N+]([O-])c1ccc(Cl)c(Cl)c1Cl`: the “activity change, negative = cytotoxicity” value is -4.67%.

`Clc1ccc(C(Cl)(Cl)Cl)c(Cl)c1`: the “activity change, negative = cytotoxicity” value is 1.05%. Consider `C=C(Cl)CCl`, for which the “activity change, negative = cytotoxicity” value is 2.94%.

Turning to `CN(C)C(=O)Nc1cccc(C(F)(F)F)c1`, the “activity change, negative = cytotoxicity” value is -8.64% [at 91.7 µM]. With `Clc1ccc(C(Cl)(Cl)Cl)cc1Cl` the figure was -7.32%; with `ClC(Cl)Br`, -8.81%.

For the origin of these results see PubChem BioAssay (NCATS).
